Data taken from PubChem BioAssay (EPA / NIEHS).
Activity calls are given as the source filed them. The calls were made as follows: active = hit-call score of the fitted dose curve at least 0.9, where 1 is the maximum; inactive = score below 0.9.

What was measured:
[1] = read-out: Interferon-gamma inducible Protein 10 (IP10), CXCL10 (gene 3627); test: BSK_hDFCGF_IP10: BioMAP Diversity Plus: hDFCGF Assay for Interferon-gamma inducible Protein 10 (IP10) Biomarker Activity (AID 2283053); conditions: primary human foreskin fibroblasts; actives raise or lower the signal
Procedure, shortened: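 Chemical-treated human skin fibroblasts (primary) were sampled at 24 h for IP-10 by ELISA. Both increases and decreases relative to DMSO were scored.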

[2] = read-out: Urokinase-type plasminogen activator receptor (uPAR), PLAUR (gene 5329); test: BSK_CASM3C_uPAR: BioMAP Diversity Plus: CASM3C Assay for Urokinase-type plasminogen activator receptor (uPAR) Biomarker Activity (AID 2283054); conditions: primary human coronary artery smooth muscle cells; actives raise or lower the signal;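 also: cell-surface uPAR protein level quantified by ELISA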
[3] = read-out: Vascular cell adhesion molecule 1 (VCAM1), VCAM1 (gene 7412); test: BSK_CASM3C_VCAM1: BioMAP Diversity Plus: CASM3C Assay for Vascular cell adhesion molecule 1 (VCAM1) Biomarker Activity (AID 2283055); conditions: primary human coronary artery smooth muscle cells; actives raise or lower the signal;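 also: VCAM-1 protein level quantified by ELISA on the cells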
[4] = read-out: Collagen III, COL3A1 (gene 1281); test: BSK_hDFCGF_CollagenIII: BioMAP Diversity Plus: hDFCGF Assay for Collagen III Biomarker Activity (AID 2283056); conditions: primary human foreskin fibroblasts; actives raise or lower the signal
Procedure, shortened: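 ELISA readout of Collagen III in human dermal (foreskin) fibroblasts, taken 24 h post-treatment. Gain or loss relative to DMSO vehicle fitted in both directions.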

[5] = read-out: Epidermal growth factor receptor (EGFR), EGFR (gene 1956); test: BSK_hDFCGF_EGFR: BioMAP Diversity Plus: hDFCGF Assay for Epidermal growth factor receptor (EGFR) Biomarker Activity (AID 2283057); conditions: primary human foreskin fibroblasts; actives raise or lower the signal
Procedure, shortened: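 Cell-based multiplexed assay in primary human foreskin fibroblasts. EGFR is read by ELISA 24 h after treatment and compared with DMSO controls.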

[6] = read-out: Interleukin-8 (IL8), CXCL8 (gene 3576); test: BSK_hDFCGF_IL8: BioMAP Diversity Plus: hDFCGF Assay for Interleukin-8 (IL8) Biomarker Activity (AID 2283058); conditions: primary human foreskin fibroblasts; actives raise or lower the signal
Procedure, shortened: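 IL-8 levels read by ELISA at 24 hours after dosing human skin fibroblast cultures. Parallel SRB staining assessed overt cytotoxicity, and gain or loss of signal was fitted against DMSO control.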

[7] = BSK_hDFCGF_Proliferation: Cell Proliferation Assessment in the BioMAP Diversity Plus: hDFCGF Assay (AID 2283059); conditions: primary human foreskin fibroblasts;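 also: curves fitted for both rise and fall of signal versus DMSO baseline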
Procedure, shortened: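 Primary human foreskin fibroblasts, sub-confluent; […]; 10% TCA fix, 0.1% SRB stain, A560 total protein. Gain/loss fitted bidirectionally vs DMSO control.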

[8] = read-out: Macrophage colony-stimulating factor (MCSF), CSF1 (gene 1435); test: BSK_hDFCGF_MCSF: BioMAP Diversity Plus: hDFCGF Assay for Macrophage colony-stimulating factor (MCSF) Biomarker Activity (AID 2283060); conditions: primary human foreskin fibroblasts; actives raise or lower the signal
Procedure, shortened: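 M-CSF levels read by ELISA at 24 h post-dosing in human skin fibroblasts. Parallel cultures stained with SRB assessed cytotoxicity at the same time point; response fitted in both directions against the DMSO baseline.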

[9] = BSK_hDFCGF_SRB: Viability Assessment in the BioMAP Diversity Plus: hDFCGF Assay (AID 2283061); conditions: primary human foreskin fibroblasts;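 also: cells exposed to compound for 24 h before the read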
Procedure, shortened: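 Viability was read as total protein: after 10% TCA fixation, wells were stained with 0.1% sulforhodamine B and read at 560 nm. Primary human foreskin fibroblasts were dosed for 24 h, with bidirectional fitting versus DMSO.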

[10] = read-out: TIMP metallopeptidase inhibitor 1 (TIMP1), TIMP1 (gene 7076); test: BSK_hDFCGF_TIMP1: BioMAP Diversity Plus: hDFCGF Assay for TIMP metallopeptidase inhibitor 1 (TIMP1) Biomarker Activity (AID 2283062); conditions: primary human foreskin fibroblasts; actives raise or lower the signal
Procedure, shortened: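 TIMP-1 measured by ELISA 24 h after chemical dosing of primary human skin fibroblasts, with gain or loss fitted relative to DMSO. Parallel SRB staining (560 nm) monitored overt cytotoxicity.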

[11] = read-out: Monokine induced gamma interferon (MIG), CXCL9 (gene 4283); test: BSK_hDFCGF_MIG: BioMAP Diversity Plus: hDFCGF Assay for Monokine induced gamma interferon (MIG) Biomarker Activity (AID 2283063); conditions: primary human foreskin fibroblasts; actives raise or lower the signal
Procedure, shortened: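 Human primary foreskin fibroblasts in the hDFCGF system, exposed to test chemical for 24 h; MIG measured by ELISA. Bidirectional curve fitting against DMSO negative control as activity baseline.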

[12] = read-out: Matrix Metallopeptidase 1 (MMP1), MMP1 (gene 4312); test: BSK_hDFCGF_MMP1: BioMAP Diversity Plus: hDFCGF Assay for Matrix Metallopeptidase 1 (MMP1) Biomarker Activity (AID 2283064); conditions: primary human foreskin fibroblasts; actives raise or lower the signal
Procedure, shortened: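 ELISA read-out of MMP1 from human foreskin fibroblasts (primary skin cells), 24 h post-dose. Gain or loss of signal was fitted bidirectionally versus DMSO negative control; cytotoxicity was checked by SRB in parallel cultures.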

[13] = read-out: Vascular cell adhesion molecule 1 (VCAM1), VCAM1 (gene 7412); test: BSK_hDFCGF_VCAM1: BioMAP Diversity Plus: hDFCGF Assay for Vascular cell adhesion molecule 1 (VCAM1) Biomarker Activity (AID 2283065); conditions: primary human foreskin fibroblasts; actives raise or lower the signal;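 as to AC50: VCAM-1 protein level quantified by ELISA after 24 h chemical exposure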
Procedure, shortened: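 ELISA readout of VCAM-1 on human dermal fibroblast primary cultures, 24 h after chemical exposure. Gain or loss of signal fitted in both directions against DMSO baseline.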

[14] = read-out: Plasminogen activator inhibitor-1 (PAI1), SERPINE1 (gene 5054); test: BSK_hDFCGF_PAI1: BioMAP Diversity Plus: hDFCGF Assay for Plasminogen activator inhibitor-1 (PAI1) Biomarker Activity (AID 2283066); conditions: primary human foreskin fibroblasts; actives raise or lower the signal
Procedure, shortened: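 Human skin fibroblast cultures receive chemical for 24 h before PAI-1 is measured by ELISA; signal changes are fitted bidirectionally against DMSO-treated wells.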

[15] = read-out: Intercellular Adhesion Molecule 1 (ICAM1), ICAM1 (gene 3383); test: BSK_KF3CT_ICAM1: BioMAP Diversity Plus: KF3CT Assay for Intercellular Adhesion Molecule 1 (ICAM1) Biomarker Activity (AID 2283067); conditions: primary human keratinocytes with fibroblasts; actives raise or lower the signal
Procedure, shortened: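 Cell-surface ICAM-1 was measured by ELISA 24 h after dosing primary human skin keratinocytes co-cultured with fibroblasts. Parallel SRB staining tracked overt cytotoxicity. Gain or loss of signal was fitted relative to DMSO.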

[16] = read-out: Interleukin-1 alpha (IL1a), IL1A (gene 3552); test: BSK_KF3CT_IL1a: BioMAP Diversity Plus: KF3CT Assay for Interleukin-1 alpha (IL1a) Biomarker Activity (AID 2283070); conditions: primary human keratinocytes with fibroblasts; actives raise or lower the signal
Procedure, shortened: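 Primary skin co-culture (keratinocytes, foreskin fibroblasts), 24 h exposure; ELISA for IL-1a; bidirectional curve fit vs DMSO.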

[17] = read-out: TIMP metallopeptidase inhibitor 2 (TIMP2), TIMP2 (gene 7077); test: BSK_KF3CT_TIMP2: BioMAP Diversity Plus: KF3CT Assay for TIMP metallopeptidase inhibitor 2 (TIMP2) Biomarker Activity (AID 2283071); conditions: primary human keratinocytes with fibroblasts; actives raise or lower the signal
Procedure, shortened: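 Measurements come from ELISA detection of TIMP-2 at 24 hours in a dosed human keratinocyte and foreskin fibroblast co-culture. DMSO serves as negative control and baseline.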

[18] = read-out: Transforming growth factor beta 1 (TGFb1), TGFB1 (gene 7040); test: BSK_KF3CT_TGFb1: BioMAP Diversity Plus: KF3CT Assay for Transforming growth factor beta 1 (TGFb1) Biomarker Activity (AID 2283072); conditions: primary human keratinocytes with fibroblasts; actives raise or lower the signal
Procedure, shortened: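 TGF-b1 ELISA on a 24 h dosed co-culture of human keratinocytes and foreskin fibroblasts; cytotoxicity tracked in parallel cultures by SRB staining.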

[19] = BSK_KF3CT_SRB: Viability Assessment in the BioMAP Diversity Plus: KF3CT Assay (AID 2283069); conditions: primary human keratinocytes with fibroblasts;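 also: total protein by sulforhodamine B staining as a cytotoxicity measure; read 24 h after compound addition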
Procedure, shortened: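 SRB read-out at 560 nm (0.1% stain, TCA-fixed cells) gauges overt cytotoxicity in a human skin keratinocyte–fibroblast co-culture 24 h post-dosing. Signal change was fitted bidirectionally relative to DMSO control.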

Measured: AC50

CCCCC=O
not listed: [19]
inactive: all other assays above

CCOC(=O)CN[C@@H](C(=O)N1CC[C@H]1C(=O)NCc1ccc(/C(N)=N/O)cc1)C1CCCCC1
not listed: [19]
inactive: all other assays above

C[C@]12CC[C@@H]3c4ccc(O)cc4CC[C@H]3[C@@H]1C[C@@H](O)[C@@H]2O
not listed: [19]
inactive: all other assays above

N=C(N)c1ccc(OCCCCCOc2ccc(C(=N)N)cc2)cc1
active: [1] 17.5 µM | [5] 29.1 µM | [6] 20.9 µM | [7] 12.1 µM | [8] 20.6 µM | [9] 25.8 µM | [10] 27.2 µM | [13] 28.1 µM | [14] 28.5 µM
inactive: [3] | [4] | [11] | [15] | [19] | [16] | [17] | [18]

NC(=NCCCCCCN=C(N)/N=C(\N)Nc1ccc(Cl)cc1)/N=C(\N)Nc1ccc(Cl)cc1
active: [1] 8.17 µM | [2] 4.86 µM | [3] 9.65 µM | [4] 1.18 µM | [7] 1.44 µM | [8] 4.84 µM | [9] 4.77 µM | [10] 6.5 µM | [12] 7.45 µM | [13] 5.46 µM | [14] 3.67 µM | [15] 7.53 µM | [19] 4.79 µM | [16] 4.32 µM | [17] 5.01 µM | [18] 2.35 µM
inactive: [6]

CS(=O)(=O)c1ccc([C@@H](CC2CCCC2)C(=O)Nc2cnccn2)cc1Cl
active: [2] 26.3 µM | [7] 20 µM | [14] 20 µM
not listed: [19]
inactive: all other assays above

CCCCC(CC)C(=O)O (centres undefined)
not listed: [19]
inactive: all other assays above

CCCCC(CC)C(=O)OCCOCCOCCOCCOC(=O)C(CC)CCCC (centres undefined)
active: [8] 20 µM
not listed: [19]
inactive: all other assays above

CC(=O)Nc1ccc(O)cc1
not listed: [19]
inactive: all other assays above

O=C(CCCN1CCC(O)(c2ccc(Cl)cc2)CC1)c1ccc(F)cc1
active: [7] 4.55 µM
not listed: [19]
inactive: all other assays above

CN(C)c1ccc(C(=C2C=CC(=[N+](C)C)C=C2)c2ccccc2)cc1
active: [1] 0.0138 µM | [2] 0.0461 µM | [3] 0.554 µM | [4] 1.23 µM | [6] 2.67 µM | [7] 0.0173 µM | [8] 0.0319 µM | [9] 0.0082 µM | [10] 0.0082 µM | [11] 0.0509 µM | [12] 0.765 µM | [13] 0.0134 µM | [14] 0.0185 µM | [15] 0.516 µM | [16] 0.359 µM | [17] 0.795 µM | [18] 0.194 µM
inactive: [5]

O=C(c1ccccc1)c1ccccc1
not listed: [19]
inactive: all other assays above
